Bioassay records: PubChem BioAssay, Broad Institute
The full list was thinned out, with hits kept by preference.
Tgondii IFNg = T. gondii growth inhibition under IFN-gamma; Toxoplasma gondii growth in IFN-gamma-treated host cells; hits give low values; activity change, negative = inhibition, % (no concentration beside the values); hit rate 3.8% among 69,000; AID 1259416; in the data active means activity change below about -70%, passing the limit was not always enough;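 further: host cells are HeLa cells infected with Toxoplasma gondii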
Each line names hits and unclear results; the compound was inactive in the other large screens; ! = a repeat was not active.

Cc1oc(-c2ccc(NC(=O)COc3ccccc3)cc2)nc1Cn1cccn1	none
Cc1ccc(C)c(-c2coc(-c3ccc(NC(=O)Nc4ccccc4)cc3)n2)c1	none
Cn1nc(CNc2ncccn2)c2c1CN(C(=O)c1ccccc1F)CC2	Tgondii IFNg -105.5
CC(=O)Nc1ccc(S(=O)(=O)Nc2nc3ccccc3nc2Nc2ccc(C)cc2)cc1	none
CO[C@@H]1CCN(S(=O)(=O)c2ccccc2)[C@H]1Cc1cnn(C)c1	none
FC(F)(F)c1cc(Cl)c2nsnc2c1	none
Cc1oc(-c2ccc(NC(=O)CCc3ccccc3)cc2)nc1Cn1cccn1	none
O=C(NCc1ccc(Cl)cc1)c1c(O)c2cccnc2n(-c2cccc(F)c2)c1=O	none
Cc1sc(NC(=O)C(C)C)c(C(=O)N[C@@H]2C[C@@H](CO)N(C)C2)c1C	none
O=C(NCc1ccccc1)c1cncc(NS(=O)(=O)c2ccccc2)c1	none
Cc1ccc(-c2cc(C(F)(F)F)nn2-c2nc(-c3ccccc3)cs2)cc1	none
O=C(Nc1ccc(OC(F)(F)F)cc1)c1c(O)c2ccccc2[nH]c1=O	none
CC1CCN(S(=O)(=O)c2ccc3c(c2)CCC(=O)N3CC(=O)NCC(C)c2ccccc2)CC1 (stereo not drawn)	none
CCc1ccc(S(=O)(=O)NCCc2csc(-c3cccc(F)c3)n2)s1	none
C[C@@H]1CN([C@@H](C)CO)C(=O)Cc2cc(NC(=O)C3CCCCC3)ccc2O[C@H]1CN(C)Cc1ccc(Cl)c(Cl)c1	none
Cc1ccc(C)c(-c2coc(-c3ccc(NC(=O)NCc4ccccc4)cc3)n2)c1	none
Cc1nn(C)c(C)c1CN(C(=O)Cc1[nH]nc2ccccc12)C1CC1	none
Cc1cccc(-c2nnc(-c3nc(NC(C)c4ccccc4)c4ccccc4n3)o2)c1 (stereo not drawn)	Tgondii IFNg -93.8
O=C1CN2Cc3c(ccc(Cl)c3Cl)N=C2N1	Tgondii IFNg -82.8!
CC1CCN(S(=O)(=O)c2ccc3c(ccc(=O)n3CC(=O)NC3CC3)c2)CC1	none
CC(C)CN1CC2(CCN(C(=O)NCc3cccc(F)c3)CC2)C2(CCN(C)C2=O)C1 (stereo not drawn)	none
COc1cccc(-c2ccc(C(=O)Nc3nc(C(C)C)cs3)c(=O)[nH]2)c1	none
O=C(c1ccc(-c2cccs2)s1)c1ccc(F)cc1F	none
CCCn1cnnc1Cn1cnc(-c2ccccc2)c1-c1cn(CC)nc1C	none
N#Cc1c(=N)nc2oc3ccc(Cl)cc3c3c(C#N)c(N)[nH]c1c23	Tgondii IFNg -75.1
Cc1cccc(COCC2CC3(CCN(Cc4ccoc4)CC3)CO2)n1 (stereo not drawn)	none
S=C(N/N=C1\CCCc2c1[nH]c1ccc(Br)cc21)Nc1ccccc1	Tgondii IFNg -82
COc1ccccc1NC(=O)c1nnn(Cc2nc(-c3ccccc3)oc2C)c1C	none
COc1ccccc1NC(=O)N1C[C@H](O)COC[C@@H]2O[C@@H](CC(=O)N3CCC(Cc4ccccc4)CC3)CC[C@H]21	Tgondii IFNg -75
CCc1cc(N(C)CCc2noc(C)n2)nc(N2CCOCC2)n1	none
Cc1ccc2[nH]c(C(=O)NCc3cccnc3)c(NC(=O)c3ccc(Cl)cc3)c2c1	none
CNC(=S)N1N=C(c2c(-c3ccccc3)c3cc(Cl)ccc3[nH]c2=O)CC1c1ccccc1OC (stereo not drawn)	none
CS(=O)(=O)N1C[C@H]2CNC[C@@]2(C(=O)NC2Cc3ccccc3C2)C1	none
COc1ccc(C(=O)N2CCC3(CC2)NC(=O)c2cc(F)ccc2N3C)cc1OC	none
O=c1c(NCc2ccc(F)cc2)cc(-c2cccs2)nn1Cc1ccc(F)cc1	none
CC(C)(C)C(=O)Nc1cc(C(F)(F)F)ccc1N1CCC(C(F)(F)F)CC1	Tgondii IFNg -97.1
CCc1ccc(C(=O)Nc2ccc(-c3nc(Cn4cccn4)c(C)o3)cc2)cc1	none
CCc1cc(C(=O)Nc2nc3c(s2)CCCCCC3)n(C)n1	none
O=c1[nH]c(-c2ccccc2)nnc1/C=C/c1ccccc1	Tgondii IFNg -85
Cn1c(-c2ccccc2)cnc1NC(=O)c1cccn(CC(=O)N2CCCC2)c1=O	none
NCCC(=O)N1c2ccccc2Sc2ccccc21	none
COc1ccc(-c2nc3c(s2)CN(C(=O)Nc2cc(C)ccc2C)CC3)cc1	none
O=C(Cn1c(=O)cc(C(=O)N2CCCCC2)c2ccccc21)Nc1ccccc1F	none
CN(C)[C@@H]1CCN(C(=O)c2cnccn2)[C@H]1Cc1cnn(C)c1	none
Cc1ccc(OC(=O)c2c(-c3ccccc3)nnc3ccccc23)cc1	Tgondii IFNg -106
CCc1nc(-c2c(-c3ccccc3)ncn2[C@@H](C)c2ncccc2C)c(C)[nH]1	none
COc1cncc(C(=O)Nc2ccc(C)c(F)c2)c1	none
CCN(CCOC)c1cc(C2CCNCC2)ncn1	none
COc1ccc(-c2nc3c(s2)CN(C(=O)Nc2ccc(C)cc2)CC3)cc1OC	none
COc1ccc(CN2CC3(COC(C(=O)N4CCCC4)C3)c3ccccc32)cc1 (stereo not drawn)	Tgondii IFNg -78.5
Cc1cccc(CN2CC3(CCC2=O)CCN(C(=O)C2CC2C)CC3)n1 (stereo not drawn)	none
CN1C(=O)c2cc(NC(=O)Cc3cccs3)ccc2OC[C@H]2O[C@H](CC(=O)NCc3ccc(-c4ccccc4)cc3)CC[C@@H]21	Tgondii IFNg -84.9
CCOC(=O)CSCCC1NC(C(=O)O)CS1 (stereo not drawn)	none
COc1ccc2c3c([nH]c2c1)C1(NCC3)C(=O)Nc2ccccc21 (stereo not drawn)	none
Cc1nc(Cn2nc(C3CCCNC3)n(-c3ccccc3)c2=O)co1 (stereo not drawn)	none
CSc1ccc(C2c3[nH]c4ccccc4c3CCN2C(=O)c2cccc(F)c2)cc1 (stereo not drawn)	none
Cc1cccc(/C=N/Nc2cc(N3CCOCC3)nc(OCCc3ccccn3)n2)c1	Tgondii IFNg -73.8
C=CC(=O)Nc1cc(Nc2nccc(-c3cn(C)c4ccccc34)n2)c(OC)cc1N(C)CCN(C)C	Tgondii IFNg -74.0
CN(C)S(=O)(=O)c1ccc2c(c1)cc(C(=O)NCc1ccccc1Cl)n2Cc1ccncc1	Tgondii IFNg -95
Cc1ccc(NC(=O)c2nnn(Cc3nc(-c4ccc(OC(C)C)cc4)oc3C)c2C)c(C)c1	Tgondii IFNg -97.9
CCOC(=O)c1[nH]cnc1C(=O)N1C[C@H]2CC=C(C)C[C@H]2C1	none
S=C(NCc1ccccc1)Nc1ccc(Br)cc1	none
CC1CCN(S(=O)(=O)c2ccc3c(ccc(=O)n3CC(=O)NCCC3=CCCCC3)c2)CC1	Tgondii IFNg -76.6
CC(=O)N1CCC2(CC1)OC(=O)C(C)=C2C(=O)NCCCc1ccccc1	none
CC(CNc1ccc(-c2nccn2C)nn1)Oc1cccnc1 (stereo not drawn)	none
Cc1nc(C(=O)N2CCCC2c2cc(C(C)C)on2)cs1 (stereo not drawn)	none
CCS(=O)(=O)N1CCN(Cc2nc(-c3ccc(C(=O)NC)cc3)oc2C)CC1	none
O=C1N(Cc2ccncc2)CCC12CCCN(c1ncccn1)C2 (stereo not drawn)	none
CSc1ccc(C2c3[nH]c4ccccc4c3CCN2C(=O)c2ccc(F)cc2)cc1 (stereo not drawn)	none
COc1cc(C(=O)NCCCCCC(=O)O)cc(OC)c1OC	none
Cc1nc(-c2ccccc2)sc1CCNS(=O)(=O)c1ccccc1	none
CN1C[C@@H]2C[C@H](C(=O)Nc3ccc4c(c3)OCO4)[C@@H](C1)O2	none
Cc1nn(-c2ccc(F)cc2F)c(=O)c2nc(-c3ccccc3)sc12	none
CCOc1ccc(CNC(=O)c2ccc(-c3nc(CN4CCc5ccccc54)c(C)o3)cc2)cc1OC	none
CSc1ccc(C2c3[nH]c4ccccc4c3CCN2C(=O)c2ccncc2)cc1 (stereo not drawn)	none
CSc1cccc(NC(=O)c2nnn(Cc3nc(-c4ccccc4C)oc3C)c2C)c1	none
O=C(Cn1c(SCC(=O)N2CCc3ccccc3C2)nc2ccccc21)NC1CCCC1	none
Cc1noc(-c2cc(=O)n(CC(=O)Nc3cccc(C#N)c3)c3ccccc23)n1	none
Cc1ccc(NCN2C(=O)CSC2=O)c(C)c1	Tgondii IFNg -88
CCC[C@@]1(CCc2ccccc2)CC(=O)C([C@H](CC)c2cccc(NS(=O)(=O)c3ccc(C(F)(F)F)cn3)c2)C(=O)O1 (stereo partly drawn)	none
COCC(=O)N1CCCC1c1nnn2cc(C3CC3)ccc12 (stereo not drawn)	none
